# FAS TE block: FAS thioesterase (human) inhibition; actives 0.67% (n = 360,000); recombinant FAS-TE, OMFH fluorogenic substrate, fluorescence endpoint; P49327; inhibition, % at 15 µM;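 active means compounds whose normalised, plate-corrected inhibition of enzyme fluorescence in the single-dose primary screen is 50% or more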;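 further: 0% = DMSO with enzyme and 100% = substrate without enzyme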
# PfGluPho inh: PfG6PD (Plasmodium falciparum) enzyme inhibition; PfGluPho enzyme, NADPH resazurin-diaphorase fluorescence; actives 0.78% (n = 350,000); inhibition, % at 20 µM; AID 504690;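 active means inhibition reaching at least a set limit at 20 µM in the primary screen, cut at about 59% in these data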;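 further: 0% = DMSO wells with substrate and 100% = DMSO wells lacking glucose-6-phosphate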
# Neddylation inh: inhibitors of human cullin neddylation. P61081+Q13564. TR-FRET cullin neddylation, biochemical. calls only at 25 µM. AID 651699. actives 0.58% (n = 360,000); in the data active means inhibition above about 36%
# KLK7 zymogen act: activators of human kallikrein-7 zymogen; P49862; purified proKLK7, EDANS-DABCYL substrate fluorescence; 100% is mature enzyme control, 0% vehicle; activation, % at 7 µM; actives 0.9% (n = 370,000); AID 652039;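 active means activation above the mean of all tested compounds plus 3 SD, computed per campaign excluding outliers beyond control limits, cut at about 13% in these data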
# Target sequence (P49862 whole entry, looked up): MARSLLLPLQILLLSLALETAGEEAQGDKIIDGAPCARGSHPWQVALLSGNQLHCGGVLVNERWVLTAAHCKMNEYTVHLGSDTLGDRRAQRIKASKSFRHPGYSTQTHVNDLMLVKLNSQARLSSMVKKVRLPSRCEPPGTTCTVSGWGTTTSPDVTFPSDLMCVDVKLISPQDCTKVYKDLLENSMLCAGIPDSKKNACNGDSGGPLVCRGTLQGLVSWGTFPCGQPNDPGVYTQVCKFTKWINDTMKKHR
# FAS-TE inh conf: FAS thioesterase (human) inhibition, confirmation | actives 45% (n = 2,300) | recombinant FAS-TE, OMFH fluorogenic substrate, fluorescence | inhibition, % at 15 µM | AID 624325 | shares compounds with FAS TE block;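 active means compounds inhibiting the enzyme by at least 50% at 15 µM in any one of the replicates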;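 further: 0% = enzyme with DMSO only and 100% = wells lacking enzyme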
# Starred values were filed as active, the others as inactive; i = inactive; / = no result shown. This is a sample that favours compounds with a hit; in the whole collection about 2.7% have one here.
SMILES,FAS TE block,PfGluPho inh,Neddylation inh,KLK7 zymogen act,FAS-TE inh conf
Cc1ccc(N2CC(C)Cn3c2nc2c3c(=O)n(CC(=O)OCc3ccccc3)c(=O)n2C)cc1C (stereo not given),53.9*,7.5,i,-0.4,4.6
C/C(=N/Nc1ccc(C(=O)O)cc1)c1ccc2c(c1)Nc1ccccc1S2,51.5*,18.4,i,4.2,62.1*
N#C/C(=C\c1cccc([N+](=O)[O-])c1)C(=O)NCc1ccc(Cl)cc1,74.1*,32.7,i,0.0,77.3*
Cc1ccc(S(=O)(=O)N2C[C@H]3C(=O)C[C@@H]4C(=O)N(c5ccccc5)C(=O)[C@@H]4[C@@H]3C[C@H]2c2cccs2)cc1,70.0*,/,i,-0.1,45.9
COc1ccc2[nH]cc(CCNC(=O)/C=C/[C@H]3O[C@@H](n4cnc5c(NC(=O)c6ccccc6)ncnc54)[C@H](O)[C@@H]3O)c2c1,-5.7,/,i,0.9,/
CC(=O)c1ccc(NC(=O)NC2CCCCN(Cc3ccc(Cl)cc3)C2=O)cc1 (stereo not given),/,/,/,0.3,/
C=CCN1C(=O)[C@@H](CC(=O)N2CCN(C(=O)C3CC3)CC2)[C@]2(C(=O)OCC)CCCCC/C=C/12,/,/,/,0.1,/
CCOC(=O)CC(NC(=O)c1cc2ccccc2oc1=O)c1cccc([N+](=O)[O-])c1 (stereo not given),50.4*,7.0,i,-0.1,55.3*
COc1cc(/C=C2\N=C(c3ccccc3)OC2=O)ccc1OC(C)=O,0.5,-11.9,i,1.3,/
Cc1ccccc1C(=O)Nc1nc2c(C)csc2c(=O)s1,51.0*,-8.6,i,-0.1,26.9
Cc1ccc(-c2cc(C(=O)NN=Cc3cccc(OCc4ccccc4)c3)[nH]n2)cc1C,/,/,/,2.5,/
Cc1ccc2c(c1)C1CS(=O)(=O)N(CCc3ccccc3)C(=O)N1C2 (stereo not given),/,/,/,0.8,/
CC(C)(C)c1cc(C(=O)NNc2cc(C(F)(F)F)ccc2Cl)n(Cc2ccccc2)n1,54.0*,31.3,i,-0.1,14.9
O=C1c2ccc(Cl)cc2S(=O)(=O)c2cccc(C(=O)N3CCN(c4ccc(Cl)cn4)CC3)c21,59.0*,20.3,i,0.3,4.7
COC(=O)N1C(=O)[C@](CC(C)C)(c2ccccc2)N1C(=O)OC,85.3*,28.0,i,0.3,87.8*
CCCC(=O)OC12CCCN(C1)/C(=C/c1cccc(OC)c1)C2 (stereo not given),/,/,/,0.6,/
COc1cc2c(cc1OC)CN(Cc1cc(=O)oc3cc(C)c(C)cc13)CC2,7.6,-9.5,/,-5.8,/
COCCNC(=O)C[C@H]1CC[C@H]2[C@@H](COc3ccc(NS(=O)(=O)c4ccc(Cl)cc4)cc3C(=O)N2C)O1,/,/,/,0.3,/
CC(COc1ccc(CC#N)cc1)CN1CCC(C(O)(c2ccccc2)c2ccccc2)CC1 (stereo not given),/,/,/,0.3,/
CCOc1cc(/C=C(\C#N)C(=O)Nc2ccccc2C(=O)O)ccc1OC(=O)c1ccc(C)cc1,79.8*,-5.2,i,0.1,-8.1
Cc1csc(NC(=O)Cn2nc(C)c([N+](=O)[O-])c2C)n1,-0.9,7.8,i,0.0,/
O=[N+]([O-])c1ccc(Sc2nc3ccccc3o2)c([N+](=O)[O-])c1,50.3*,19.4,i,0.3,49.5*
Cc1ccc(Cn2cc(CN3[C@H](Cc4ccccc4)COc4cc(Br)ccc4S3(=O)=O)nn2)cc1,/,/,/,0.3,/
O=C(Nc1ccncc1)c1ccccc1F,-13.5,-2.4,i,-0.7,/
c1nc(NCc2ccc3c(c2)OCO3)c2cc(-c3ccc4c(c3)OCCO4)ccc2n1,23.3,11.3,i,-3.4,/
SMILES,FAS TE block,PfGluPho inh,Neddylation inh,KLK7 zymogen act,FAS-TE inh conf
CC(C)[C@H](N)C(=O)N1CCC[C@@H]1C(=O)N1CCC2CCN(S(=O)(=O)c3ccccc3)CC21 (stereo not given in full),/,/,/,0.1,/
N#Cc1c(/N=C/c2ccc(-c3ccc(C(=O)O)c(Cl)c3)o2)sc2c1CCCC2,50.2*,37.7,i,-0.5,41.5
COc1ccc([N+](=O)[O-])cc1NC(=O)C(C)c1ccccc1 (stereo not given),45.3,16.5,i,-0.5,/
COc1ccc([N+](=O)[O-])cc1NC(=O)c1cn(-c2ccc(Cl)cc2)c(=O)c2ccccc12,91.1*,1.1,i,-1.0,2.4
Cc1ccc(NC(=O)C(C)c2ccc([N+](=O)[O-])cc2)cc1Cl (stereo not given),59.0*,21.8,i,0.2,45.4
O=[N+]([O-])c1ccc(Cl)c(/C=N/Nc2nc(N3CCOCC3)nc(N3CCOCC3)n2)c1,50.7*,2.2,i,-0.1,5.0
CS(=O)(=O)N1CCc2cc(-c3csc(NC(=O)Cc4ccccc4)n3)ccc21,64.5*,19.9,i,-0.1,58.4*
COc1ccc(Cl)cc1-c1cc(C(=O)NCc2ccc(F)cc2)[nH]n1,32.4,/,i,0.2,/
Nn1c(SCC(=O)Nc2ccccc2-c2ccccc2)nnc1-c1cc(-c2ccc(Cl)cc2)n[nH]1,/,/,/,-0.8,/
CCc1ccc(C(=O)COC(=O)c2cc([N+](=O)[O-])ccc2N2CCOCC2)cc1,79.9*,15.3,i,-1.2,79.6*
COc1ccc(-c2nc(C(=O)NCC3CCCO3)cc3c2[nH]c2ccccc23)cc1 (stereo not given),20.4,31.8,i,-3.0,/
Cc1ccc(N2C(=O)c3cccc4c(Oc5ccccc5[N+](=O)[O-])ccc(c34)C2=O)c(C)c1,60.6*,4.2,i,-0.3,10.1
CCOC(=O)N1CCC(N2C(=O)c3ccccc3C2Nc2cc(OC)c(OC)c(OC)c2)CC1 (stereo not given),-3.3,47.3,i,0.0,/
CCOc1ccc(-n2cc(C(=O)Nc3cccc(Cl)c3)c3cc(OC)c(OC)cc3c2=O)cc1,59.2*,-3.2,i,0.1,18.9
O=C1OCCN1C(=O)[C@H]1[C@H](c2ccc(Cl)cc2)C(c2ccccc2)=NN1c1ccc(Br)cc1,81.1*,23.3,/,-83.8,38.7
